From PubChem BioAssay (NCATS) come the findings set out here.

Values without a mark were called inactive. Activity calls are given as the source filed them. The rule behind the calls is not given here.

In experiment [1] the target is Nuclear receptor subfamily 1 group I member 2 (Rattus norvegicus) (UniProt Q9R1A7). The experiment is described as follows: qHTS assay for small molecule activators of the rat pregnane X receptor (rPXR) signaling pathway (AID 651751). The settings on record: rPXR reporter cells, luciferase (One-Glo), 24 h. In general terms: In qHTS, concentration-response curves come from the screen itself.

Experiment [2] is described as follows: qHTS assay for small molecule activators of the human pregnane X receptor (PXR) signaling pathway (AID 720659). Particulars: DPX-2 HepG2 CYP3A4-luciferase, 24 h; series mostly up to 92.3 µM.
Note: 0% is about no effect.

Chain of Nuclear receptor subfamily 1 group I member 2 (Rattus norvegicus) (Q9R1A7 whole entry, looked up): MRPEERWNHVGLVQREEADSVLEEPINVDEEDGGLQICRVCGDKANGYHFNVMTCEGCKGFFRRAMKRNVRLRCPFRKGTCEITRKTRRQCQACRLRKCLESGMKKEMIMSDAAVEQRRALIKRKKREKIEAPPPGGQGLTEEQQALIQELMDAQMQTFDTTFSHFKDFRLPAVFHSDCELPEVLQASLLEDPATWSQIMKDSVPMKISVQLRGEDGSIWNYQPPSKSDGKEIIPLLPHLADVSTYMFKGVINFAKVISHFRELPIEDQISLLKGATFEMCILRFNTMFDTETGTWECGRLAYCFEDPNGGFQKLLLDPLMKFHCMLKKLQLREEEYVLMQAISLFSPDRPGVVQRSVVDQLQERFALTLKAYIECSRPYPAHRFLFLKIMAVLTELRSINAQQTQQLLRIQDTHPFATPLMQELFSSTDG

As to `Cc1cc(O)c2c(c1)C(=O)c1cccc(O)c1C2=O`, in experiment [1], the max response is -1.64%. In addition, the compound was classed as inactive in experiment [2]. For `CC(C=CC1=C(C)CCCC1(C)C)=CC=CC(C)=CC(=O)Nc1ccc(O)cc1`, in experiment [2], the result was inactive. As for `OC[C@@H](O)[C@@H](O)[C@H](O)[C@@H](O)CO`, the max response in experiment [1] was 14.3%. Further, the outcome in experiment [2] was inactive. With `O=C1c2cccc(O)c2C(=O)c2c(O)cc(CO)cc21`, the max response in experiment [1] was -0.0257%. Moreover, the result in experiment [2] was inactive.
